Screening results (PubChem BioAssay)
AI-2 QS mod: modulators of Vibrio harveyi AI-2 quorum sensing system | Vibrio harveyi JMH597 AI-2 luminescence/OD600 ratio, 9 h; hits give low values; strain lacks LuxN and CqsS sensors; 0 = neutral-control median | activity change, % at 7.5 µM | 0.4% of 300,000 active | AID 2094; in the data active = activity change below about -75%, passing the limit was not always enough;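 note: luminescence divided by OD600 gain over 9 h not by final OD600 alone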
ARNT TACC3 PPI: disrupts binding between human ARNT and TACC3; inhibition, % at 9.99 µM; 0.66% of 390,000 active; AlphaScreen His-ARNT PAS-B/GST-TACC3 binding, luminescence; TACC3 fragment carries E629A point mutation;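 active = mean inhibition of replicates at least 50% and at least half of replicates each reaching 50%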
SUMO Mot1 rescue: inhibitors of SUMOylation pathway: yeast Mot1-301 growth rescue | 1% of 320,000 active | growth rescue, % at 18.8 µM | AID 2716 | S. cerevisiae Mot1-301 growth rescue, ATP luminescence, 38.5C; percent above DMSO median, 100 means doubled;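 active = every valid replicate shows activation above 250% relative to neutral control wells; inactive = the rest, any valid replicate at or below 250%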
Bfl-1 A1 inh: inhibitors of the anti-apoptotic protein A1, read as caspase activation; MEF A1-2A-BIM cells, Caspase-Glo 3/7 luminescence, 3 h; percent of clofoctol response, vehicle zero; caspase activation, % (concentration not given with the values); 0.066% of 330,000 active; AID 2462;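 active = over half of replicate activation scores above 10%, or exactly half above 10 with the replicate mean above 10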
aDG glyco act: alpha-DG glycosylation activation; Pro5-aDG cells, alpha-DG glycosylation AlphaScreen (IIH6); 0% Pro5, 100% B10-LARGE cell signal; activation, % at 10 µM; 0.22% of 360,000 active;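 active = activation of at least 8% versus controls, or a plate z-score of at least 8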;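 note: Pro5 are CHO cells carrying HIG-tagged alpha-DG that lacks glycosylation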
Yeast Mot1 SUMO: SUMO pathway inhibitors in yeast Mot1-301 growth; growth activity, percent, % at 42 µM; 2,300 tested, under 10 active; AID 493004; shares compounds with SUMO Mot1 rescue; S. cerevisiae Mot1-301 galactose growth, ATP luminescence, 24 h; -100 = growth of slx-deleted rescue strain;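 active = Signal drops as the depositor expects, and the fitted half-maximal dose is no more than ten times the top valid tested dose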;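 note: more negative values mean stronger growth rescue toward the control strain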
Hits are given with their value; 0 = inactive; - = no result shown; + = active, no number. An excerpt weighted towards active compounds, which were near 1.8% of everything screened.

SMILES | AI-2 QS mod | ARNT TACC3 PPI | SUMO Mot1 rescue | Bfl-1 A1 inh | aDG glyco act | Yeast Mot1 SUMO
O=C(Nc1cccnc1)Nc1ccccc1Cl | 0 | 0 | 0 | 0 | 0 | -
CCCCCOC(=O)Cn1c(SCC(=O)Nc2ccccc2)nc2c1c(=O)[nH]c(=O)n2C | 0 | - | 0 | 0 | 0 | -
CC(C)(CO)CNC1CCCN(C2Cc3ccccc3C2)C1 (stereo not given) | 0 | 0 | 0 | 0 | 0 | -
CCOC(=O)C1=CN(Cc2cccc(I)c2)S(=O)(=O)N(C)C1C (stereo not given) | - | 0 | - | - | 0 | -
O=S(=O)(c1ccccc1)N1CCN(c2nc3ccccc3s2)CC1 | 0 | 0 | 452.6 | 0 | 0 | 0
COc1ccccc1-c1nc2ccccc2nc1-c1ccccc1OC | 0 | - | 395 | 0 | 0 | 0
O=C(c1cccs1)[C@@H]1[C@@H]2C(=O)N(Cc3ccc4c(c3)OCO4)C(=O)[C@@H]2C2c3ccccc3C=CN21 (stereo not given in full) | 0 | - | 0 | 0 | - | -
O=C(CSc1nnc(-c2ccccc2O)o1)Oc1ccc(Br)cc1 | 0 | 0 | 0 | 0 | 0 | -
COc1cc(-c2c(-c3cccc(C)c3)oc3ccccc23)cc(OC)c1OC | 0 | - | 0 | 0 | 0 | -
CCOc1ccccc1C(=O)N(Cc1cccs1)C1CCS(=O)(=O)C1 (stereo not given) | 0 | 0 | + | 0 | 0 | 0
COc1cc(N)c(Cl)cc1C(=O)OCC(=O)N1c2ccccc2NC(=O)C1(C)C | - | 0 | - | - | 0 | -
CC(C)Cc1cc(C(=O)NCCN2CCOCC2)no1 | 0 | 0 | 0 | 0 | 0 | -
CCOc1ccc(OCCC(=O)N(CC(C)C)c2c(N)n(Cc3ccccc3)c(=O)[nH]c2=O)cc1 | - | 0 | - | - | 0 | -
COc1ccc(CN2CCCCCC2)cc1 | 0 | 0 | 486.7 | 0 | 0 | 0
CCOC(=O)c1oc2cc(OC(C)=O)ccc2c(=O)c1-c1ccc(OC)c(OC)c1 | 0 | 0 | 510.1 | 0 | 0 | 0
COc1ccccc1OCCSc1nc2ccccc2n1CCC(=O)O | 0 | 0 | + | 0 | 0 | 0
COC(=O)c1[nH]c2cc(C)ccc2c1NC(=O)CN1CCN(c2ccccc2OC)CC1 | 0 | 0 | 492 | 0 | 0 | 0
CCSc1nnc(NC(=O)c2cnccn2)s1 | 0 | - | 0 | 0 | - | -
O=S1(=O)NC(c2ccccc2)CC(CC2CCCCC2)O1 (stereo not given) | 0 | - | 943.3 | 0 | 0 | 0
CCOC(=O)Nc1ccc(OC(=O)Oc2ccc(NC(=O)OCC)cc2)cc1 | - | 0 | - | - | 0 | -
CC(=O)c1ccc(N2CCN(CC(=O)Nc3cc(C)on3)CC2)cc1 | 0 | 0 | 483 | 0 | 0 | 0
O=C(C[C@H]1C=C[C@H](NC(=O)Nc2ccccc2)[C@H](CO)O1)NCc1ccccn1 | - | 0 | - | - | - | -
Cc1cccc(NC(=O)C2CCCCN2S(=O)(=O)c2ccccc2)c1C (stereo not given) | - | 0 | 0 | 0 | 0 | -
O=C(NCc1ccccc1)NC1CCCCC1 | 0 | 0 | 0 | 0 | 0 | -
COc1ccc(N2CCN(c3ccc4nnc(CCC(=O)Nc5ccc(C)cc5)n4n3)CC2)cc1 | 0 | 0 | 0 | 0 | 0 | -
SMILES | AI-2 QS mod | ARNT TACC3 PPI | SUMO Mot1 rescue | Bfl-1 A1 inh | aDG glyco act | Yeast Mot1 SUMO
COc1ccc(S(=O)(=O)N2CCc3cc4c(cc3C2C)OCCCO4)cc1 (stereo not given) | 0 | 0 | 599.9 | 0 | 0 | 0
CCOc1ccccc1C(=O)NCc1ccc2c(c1)OCO2 | 0 | 0 | 878.8 | 0 | 0 | 0
COc1cccc(NC(=O)CN2CCN(c3ccccc3F)CC2)c1 | 0 | 0 | 600 | 0 | 0 | 0
O=C(CSc1nnc(-c2ccccc2Cl)o1)Oc1ccc(Br)cc1 | 0 | 0 | 500.7 | 0 | 0 | 0
O=C(Nc1ccc2c(c1)CCC2)Nc1ccccc1Cl | 0 | 0 | 0 | 0 | 0 | -
O=C1N=C(N2CCOCC2)S/C1=C\c1cccnc1 | 0 | 0 | 753.4 | 0 | 0 | 0
COc1cc(C2C3=C(Nc4ncnn42)c2ccccc2CC3)cc(OC)c1OC (stereo not given) | 0 | 0 | 0 | 0 | 0 | -
c1ccc(N2CCN(Cc3nc4ccccc4[nH]3)CC2)nc1 | - | 0 | 0 | 0 | 0 | -
CCCCCC(=O)Nc1nnn(CCC)n1 | 0 | 0 | + | 0 | 0 | 0
CC(=O)N1CCN(CC(O)COc2ccc(OCc3ccccc3)cc2)CC1 (stereo not given) | 0 | 0 | 402.3 | 0 | 0 | 0
Cc1ccc(-c2csc3ncn(CC(=O)N4CCOCC4)c(=O)c23)cc1 | 0 | - | 361.7 | 0 | 0 | 0
NC(=O)CC(NC(=S)NCc1ccccc1)C(=O)O (stereo not given) | 0 | 0 | 583 | 0 | 0 | 0
O=C(CN1CCN(c2ccccc2F)CC1)Nc1nnc(C(F)(F)F)s1 | 0 | 0 | + | 0 | 0 | 0
N#Cc1ccc2[nH]c(CO)c(-c3ccccc3)c2c1 | 0 | 0 | + | 0 | 0 | 0
Cc1cc(CNC(=O)COc2ccc(F)cc2F)c2ccccc2n1 | 0 | 0 | 0 | 0 | 0 | -
CCCCn1c(N)c(N(CC)C(=O)c2ccc(-c3ccc(Cl)cc3)o2)c(=O)[nH]c1=O | - | 0 | 0 | 0 | 0 | -
COc1ccc(-c2nn(CC(=O)NCCc3ccccc3)c(=S)n2C)cc1 | 0 | 0 | 0 | 0 | 0 | -
O=C(COc1ccc(Cl)cc1Cl)NC(=O)c1ccccc1 | 0 | 0 | 0 | 0 | 0 | -
O=C(C1CCCO1)N(c1cccc(Cl)c1)C1C=CS(=O)(=O)C1 (stereo not given) | 0 | 0 | 0 | 0 | 0 | -
COC(=O)CSc1nnc(C2COc3ccccc3O2)n1-c1ccccc1 (stereo not given) | 0 | 0 | 0 | 0 | 0 | -
Cc1nc2c(ccc3nc(NC(=O)c4ccc5c(c4)OCCO5)sc32)s1 | 0 | 0 | 0 | 0 | 0 | -
COCCCNS(=O)(=O)c1ccc(Oc2ncc(C(F)(F)F)cc2Cl)cc1 | 0 | 0 | + | 0 | 0 | 0
COc1ccccc1CNC(=O)[C@H](C)NC(=O)C1CCN(C(=O)[C@@H](N)CC(C)C)CC1 | 0 | 0 | 618 | 0 | 0 | 0
COc1ccc(CCNC(=O)CC2C(=O)NCCN2CC(C)(C)C)cc1 (stereo not given) | 0 | 0 | 770 | 0 | 0 | 0
CCCCn1c2nc3ccccc3nc2c2c(=O)n(CCC)cnc21 | 0 | 0 | 731 | 0 | 0 | 0
O=C(Nc1ccc(S(=O)(=O)N2CCCCC2)cc1)C1CC1 | 0 | 0 | 0 | 0 | 0 | -
COc1ccc(Cc2nnc(N/N=C/c3ccc(Br)cc3)[nH]c2=O)cc1OC | 0 | 0 | 0 | 0 | 0 | -
CC(Oc1ccc2c3c(c(=O)oc2c1)CCC3)C(=O)N[C@@H](Cc1ccccc1)C(=O)O (stereo not given in full) | 0 | 0 | 0 | 0 | 0 | -
NC(=O)C1CCN(C(=O)CCSc2ccc(Cl)cc2)CC1 | 0 | 0 | 0 | 0 | 0 | -
COC(=O)c1ccc(Cl)c(NC(=O)CN(c2ccc(OC)c(OC)c2)S(C)(=O)=O)c1 | 0 | 0 | 563 | 0 | 0 | 0
